# Assay results from PMC7862700, “An all-to-all approach to the identification of sequence-specific readers for epigenetic DNA modifications on cytosine”.
# Key:
# Assay in all cases: DAPPL (digital affinity profiling via proximity ligation, sequencing); 10 mM Tris-HCl pH 7.5, 50 mM NaCl, 1 mM DTT, 4% glycerol, room temperature, 30 min; GST-TFs on glutathione beads, 16-mer random dsDNA library, 0.1% formaldehyde crosslink after washing; high values mean tight binding
# Settings in all cases: protein: recombinant; tags: N-terminal GST; dsDNA, one strand shown
# [1] = biological target: T1, FLI1 (Homo sapiens, UniProt Q01543 1-452)
# T1 sequence: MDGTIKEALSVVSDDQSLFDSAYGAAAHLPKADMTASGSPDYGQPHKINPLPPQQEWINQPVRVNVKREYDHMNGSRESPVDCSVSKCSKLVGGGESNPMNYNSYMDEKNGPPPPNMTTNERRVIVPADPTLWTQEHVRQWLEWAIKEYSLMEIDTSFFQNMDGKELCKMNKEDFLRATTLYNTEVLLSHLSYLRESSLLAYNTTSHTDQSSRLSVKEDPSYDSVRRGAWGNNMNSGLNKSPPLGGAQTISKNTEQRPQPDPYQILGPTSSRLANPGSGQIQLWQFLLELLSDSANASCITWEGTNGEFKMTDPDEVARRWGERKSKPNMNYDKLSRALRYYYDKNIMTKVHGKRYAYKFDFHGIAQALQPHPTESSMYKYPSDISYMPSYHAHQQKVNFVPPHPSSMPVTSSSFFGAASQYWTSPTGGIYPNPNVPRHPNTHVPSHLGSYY
# Procedure, shortened: (§1)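 After expression in yeast as GST fusions, human transcription factors were bound to glutathione beads, DNA-barcoded and mixed with a tag-only sample. The pools were incubated with 200 nmole of a 16-mer random double-stranded DNA library in Tris/NaCl/DTT/glycerol buffer (30 min, room temperature), washed and crosslinked with 0.1% formaldehyde. Proximity ligation with BsaI/T4 ligase ran for 1 h at 37 °C, before PCR amplification and sequencing on an Illumina NextSeq500. Binding signal is a hexamer's read frequency for a factor divided by its frequency for the tag-only sample.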
# [2] = biological target: T2, ELK1 (Homo sapiens, UniProt P19419 1-428)
# T2 sequence: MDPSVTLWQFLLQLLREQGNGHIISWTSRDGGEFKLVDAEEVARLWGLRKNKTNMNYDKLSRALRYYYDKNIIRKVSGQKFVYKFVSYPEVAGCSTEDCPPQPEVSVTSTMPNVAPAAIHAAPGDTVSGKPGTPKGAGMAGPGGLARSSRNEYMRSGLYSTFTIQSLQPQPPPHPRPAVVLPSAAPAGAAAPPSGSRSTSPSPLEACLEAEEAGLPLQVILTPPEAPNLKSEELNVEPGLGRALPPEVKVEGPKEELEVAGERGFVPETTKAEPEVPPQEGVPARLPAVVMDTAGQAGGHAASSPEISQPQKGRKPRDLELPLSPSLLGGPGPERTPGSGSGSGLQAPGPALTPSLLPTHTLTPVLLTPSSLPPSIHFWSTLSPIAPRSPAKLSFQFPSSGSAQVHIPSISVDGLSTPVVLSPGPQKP
# Procedure, shortened: as §1
# [3] = biological target: T3, GABPA (Homo sapiens, UniProt Q06546 1-454)
# T3 sequence: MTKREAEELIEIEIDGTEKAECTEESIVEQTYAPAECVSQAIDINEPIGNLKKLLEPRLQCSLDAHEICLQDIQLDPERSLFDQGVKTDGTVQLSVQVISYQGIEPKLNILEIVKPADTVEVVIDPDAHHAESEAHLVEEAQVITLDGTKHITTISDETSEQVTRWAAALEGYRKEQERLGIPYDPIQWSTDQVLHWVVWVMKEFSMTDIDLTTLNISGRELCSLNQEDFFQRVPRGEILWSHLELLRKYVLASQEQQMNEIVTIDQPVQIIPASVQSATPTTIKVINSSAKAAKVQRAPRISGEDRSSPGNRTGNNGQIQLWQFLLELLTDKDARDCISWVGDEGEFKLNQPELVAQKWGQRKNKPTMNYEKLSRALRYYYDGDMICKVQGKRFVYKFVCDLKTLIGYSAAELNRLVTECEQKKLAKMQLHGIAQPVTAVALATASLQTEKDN
# Procedure, shortened: as §1
# [4] = biological target: T4, ERG (Homo sapiens, UniProt P11308 1-479)
# T4 sequence: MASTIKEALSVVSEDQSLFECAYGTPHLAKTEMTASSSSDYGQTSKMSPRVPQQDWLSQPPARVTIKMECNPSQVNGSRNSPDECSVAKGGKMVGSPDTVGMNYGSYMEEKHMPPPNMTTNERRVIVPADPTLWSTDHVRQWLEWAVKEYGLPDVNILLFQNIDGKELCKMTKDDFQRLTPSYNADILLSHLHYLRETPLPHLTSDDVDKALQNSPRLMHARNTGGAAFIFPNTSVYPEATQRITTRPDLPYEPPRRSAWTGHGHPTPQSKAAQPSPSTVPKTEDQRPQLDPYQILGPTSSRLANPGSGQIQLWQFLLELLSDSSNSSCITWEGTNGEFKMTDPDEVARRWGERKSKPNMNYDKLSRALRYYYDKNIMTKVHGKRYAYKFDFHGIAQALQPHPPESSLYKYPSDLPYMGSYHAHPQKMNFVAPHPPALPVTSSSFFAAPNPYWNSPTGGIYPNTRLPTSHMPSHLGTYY
# Procedure, shortened: as §1
# [5] = biological target: ELF1 (Homo sapiens, UniProt P32519 1-619)
# Procedure, shortened: as §1
# [6] = biological target: T5, EHF (Homo sapiens, UniProt Q9NZC4 1-300)
# T5 sequence: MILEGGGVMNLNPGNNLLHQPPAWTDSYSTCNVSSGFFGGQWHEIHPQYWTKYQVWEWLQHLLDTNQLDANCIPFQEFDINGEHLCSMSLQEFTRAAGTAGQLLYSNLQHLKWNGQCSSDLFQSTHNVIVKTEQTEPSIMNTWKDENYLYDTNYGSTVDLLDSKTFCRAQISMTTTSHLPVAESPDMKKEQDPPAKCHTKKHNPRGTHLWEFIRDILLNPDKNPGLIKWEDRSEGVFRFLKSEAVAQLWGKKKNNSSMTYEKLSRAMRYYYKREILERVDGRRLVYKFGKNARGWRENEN
# Procedure, shortened: as §1
# [7] = biological target: SPI1 (Homo sapiens, UniProt P17947 1-270)
# Procedure, shortened: as §1
# [8] = biological target: SPIB (Homo sapiens, UniProt Q01892 1-262)
# Procedure, shortened: as §1
# [9] = biological target: T6, ELK3 (Homo sapiens, UniProt P41970 1-407)
# T6 sequence: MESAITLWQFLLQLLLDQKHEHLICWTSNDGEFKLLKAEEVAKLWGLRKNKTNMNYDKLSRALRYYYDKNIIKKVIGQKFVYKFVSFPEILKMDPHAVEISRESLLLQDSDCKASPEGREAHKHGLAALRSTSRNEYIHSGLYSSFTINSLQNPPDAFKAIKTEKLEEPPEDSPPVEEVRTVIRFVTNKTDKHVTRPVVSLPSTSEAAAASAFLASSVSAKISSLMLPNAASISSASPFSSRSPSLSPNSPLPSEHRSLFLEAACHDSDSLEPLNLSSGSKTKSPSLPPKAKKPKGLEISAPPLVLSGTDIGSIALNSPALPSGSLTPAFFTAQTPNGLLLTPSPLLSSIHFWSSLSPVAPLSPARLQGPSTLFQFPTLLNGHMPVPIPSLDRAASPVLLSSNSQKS
# Procedure, shortened: as §1
# ELF1, sequence (P32519 whole entry): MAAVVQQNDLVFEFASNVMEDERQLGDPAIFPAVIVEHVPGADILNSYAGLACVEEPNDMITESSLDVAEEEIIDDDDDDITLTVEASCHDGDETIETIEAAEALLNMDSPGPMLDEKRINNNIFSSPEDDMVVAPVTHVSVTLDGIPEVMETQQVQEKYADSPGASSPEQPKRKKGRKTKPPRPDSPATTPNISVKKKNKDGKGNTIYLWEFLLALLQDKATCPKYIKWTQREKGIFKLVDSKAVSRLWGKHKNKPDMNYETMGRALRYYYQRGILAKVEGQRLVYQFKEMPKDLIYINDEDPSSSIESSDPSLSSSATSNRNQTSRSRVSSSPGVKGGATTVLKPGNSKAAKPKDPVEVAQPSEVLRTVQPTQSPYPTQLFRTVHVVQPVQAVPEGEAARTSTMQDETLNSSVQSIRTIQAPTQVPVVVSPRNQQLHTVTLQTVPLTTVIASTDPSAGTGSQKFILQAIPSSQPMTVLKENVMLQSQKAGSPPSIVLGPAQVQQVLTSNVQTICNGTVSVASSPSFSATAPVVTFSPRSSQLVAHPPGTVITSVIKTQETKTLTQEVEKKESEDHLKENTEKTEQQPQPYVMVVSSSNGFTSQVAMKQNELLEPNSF
# SPIB, sequence (Q01892 whole entry): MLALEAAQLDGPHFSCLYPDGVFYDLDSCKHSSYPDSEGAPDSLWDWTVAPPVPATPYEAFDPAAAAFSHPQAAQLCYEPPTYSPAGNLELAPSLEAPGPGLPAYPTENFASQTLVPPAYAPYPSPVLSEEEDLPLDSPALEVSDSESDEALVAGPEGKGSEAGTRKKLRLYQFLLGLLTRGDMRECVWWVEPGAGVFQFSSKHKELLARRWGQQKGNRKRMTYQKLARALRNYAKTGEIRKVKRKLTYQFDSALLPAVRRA
sequence,measurement,setting,value
CACGCG,binding signal,[1],"1.32 fold enrichment (6-mer frequency, TF over GST control)"
same,binding signal,[2],"1.15 fold enrichment (6-mer frequency, TF over GST control)"
same,binding signal,[3],"1.23 fold enrichment (6-mer frequency, TF over GST control)"
same,binding signal,[4],"1.18 fold enrichment (6-mer frequency, TF over GST control)"
same,binding signal,[5],"1.23 fold enrichment (6-mer frequency, TF over GST control)"
same,binding signal,[6],"1.2 fold enrichment (6-mer frequency, TF over GST control)"
same,binding signal,[7],"1.08 fold enrichment (6-mer frequency, TF over GST control)"
same,binding signal,[8],"1.2 fold enrichment (6-mer frequency, TF over GST control)"
same,binding signal,[9],"1.14 fold enrichment (6-mer frequency, TF over GST control)"
